Compound activity (PubChem)
IDH1 R132H inh: blocks human mutant IDH1 R132H enzyme; O75874; IDH1-R132H enzyme, NADPH consumption, diaphorase/resazurin fluorescence; Potency, µM (top dose mostly 76.6 µM), without a hit: at the top dose activity change, negative = inhibition, actives largely listed as inhibitors; hit rate 0.093% among 390,000; note: % is set by controls: 0 for no effect and ±100 for the full control effect; nearly all actives have a fitted effect of over 65% in size
Target sequence (O75874 whole entry R132H, stated change not applied): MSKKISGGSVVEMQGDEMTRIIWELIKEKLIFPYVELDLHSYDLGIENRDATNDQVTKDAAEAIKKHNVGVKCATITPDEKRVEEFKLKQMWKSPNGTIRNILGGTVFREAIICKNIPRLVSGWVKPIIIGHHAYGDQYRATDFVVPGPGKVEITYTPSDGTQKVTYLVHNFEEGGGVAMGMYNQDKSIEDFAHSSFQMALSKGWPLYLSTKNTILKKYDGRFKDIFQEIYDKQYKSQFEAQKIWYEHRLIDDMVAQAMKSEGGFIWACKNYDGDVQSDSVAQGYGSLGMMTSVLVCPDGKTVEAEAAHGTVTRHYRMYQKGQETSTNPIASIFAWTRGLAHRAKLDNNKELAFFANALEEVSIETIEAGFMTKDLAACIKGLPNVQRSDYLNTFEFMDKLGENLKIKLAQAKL
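IDH1-R132H (0.5 ug/mL dispensed) in pH 7.5 Tris buffer was preincubated 30 min with compound, then given a substrate mix of 0.016 mM NADPH and 2 mM alpha-KG for 80 min at room temperature; remaining NADPH was read by diaphorase/resazurin fluorescence.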
12-LOX inh: blocks human arachidonate 12S-lipoxygenase | purified 12hLO, xylenol orange hydroperoxide absorbance | Potency, µM (series often up to 108 µM), without a hit: at the top dose activity change, negative = inhibition, actives largely listed as inhibitors | hit rate 1.1% among 580,000 | AID 1671190; note: % is set by controls: 0 for no effect and ±100 for the full control effect
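Hydroperoxide product was detected by ferrous iron/xylenol orange as the 573 to 405 nm absorbance ratio. Arachidonic acid at 40 uM (final) was turned over for 30 min at room temperature by 150 nM human 12hLO, pH 7.0 Hepes buffer, after 15 min compound preincubation.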
rTrxR1 inhibitor: rat TrxR1 inhibition; hit rate 1% among 390,000; O89049; Potency, µM (doses to about 114 µM), for inactives: at the highest dose activity change, negative = inhibition, usual class: inhibitors; recombinant rTrxR1, NADPH fluorescence consumption, selenite substrate; note: % is set by controls: 0 for no effect and ±100 for the full control effect; nearly all actives have a fitted effect of over 65% in size
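Rat TrxR1 (90 nM in the dispensed reagent) was pre-reduced with 400 uM NADPH for 5 min at room temperature, then incubated with compound for 15 min. After 400 uM selenite was added, NADPH fluorescence (Ex 340/Em 450 nm) was followed for 8 min.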
TrxR1 substrate: rat thioredoxin reductase 1 substrate activity | hit rate 0.01% among 390,000 | Potency, µM (titrated, usually from 114 µM), for the others: top-dose activity change, negative = substrate turnover | O89049 | purified TrxR1 substrate turnover, NADPH consumption readout; note: % is set by controls: 0 for no effect and ±100 for the full control effect; nearly all actives have a fitted effect of over 50% in size
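Rat TrxR1, dispensed at 90 nM, was prereduced with 400 uM NADPH (final) for 5 min at ~22 deg C, then incubated with compound 15 min before 400 uM selenite. A first-read NADPH fluorescence drop versus no-compound background flagged substrates.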
GRP78 ERSR act: inducers of ER stress response in human glioma cells | Potency, µM, inactives show at the top dose activation, usual class: activators | hit rate 0.02% among 420,000 | U87-MG GRP78 promoter luciferase reporter, 16 h; note: series mostly up to about 76 µM; % of control where 0% means no effect; nearly all actives have a fitted effect of over 35% in size
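Stably transfected U87-MG human glioma cells carrying a GRP78-based luminescent sensor were seeded at 1000 cells/well, pin-dosed with compounds and incubated 16 h. Luciferase reagent was then added, and end-point luminescence was read after 10 min at room temperature.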
Apoferritin bind: candidate novel general anesthetic via apoferritin binding; apoferritin/1-aminoanthracene competitive binding, fluorescence; Potency, µM (top dose mostly 77.5 µM), for inactives: top-dose activity change, negative = displacement, usual class: inhibitors; hit rate 0.074% among 350,000; AID 485281; note: % is set by controls: 0 for no effect and ±100 for the full control effect; nearly all actives have a fitted effect of over 20% in size
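10 uM apoferritin + 50% sat. 1-AMA, PBS; cpd 10 min RT; Ex380/Em535 endpoint; normalized to free probe vs complex; 4-param Hill fit; propofol titration as pos. ctrl.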
An asterisk follows results filed as active; ? = inconclusive; . = not tested or not shown; [ ] = another dose, or the depositor's remark. This is a sample that favours compounds with a hit; in the whole collection about 1.7% have one here. Calls come from the whole dose curve; as a rule, active = well fitted curve in the direction sought with a large enough effect; inconclusive = small, poorly fitted or top-dose-only effect, or another doubt; inactive = no such curve, though single readings can be large; an effect the other way counts as inactive or inconclusive. Potency is the fitted concentration of half-maximal effect.

SMILES	IDH1 R132H inh	12-LOX inh	rTrxR1 inhibitor	TrxR1 substrate	GRP78 ERSR act	Apoferritin bind
CCOC(=O)Cc1ccc(NC(=O)N2CC(CC)Oc3ccccc32)cc1 (centres undefined)	15%	-2%	8%	28%	-1%	6%
COCCNC(=O)CCCN1C(=O)COc2ccc(C(=O)COc3cc(C)cc(C)c3)cc21	.	5%	.	.	.	.
O=S(=O)(c1cccnc1)N1CCC2(CC1)NCCc1c2[nH]c2ccccc12	.	23%	.	.	.	.
FC(F)(F)c1cccc(N/N=C/c2cccc(Br)c2)c1	.	-92%	.	.	.	.
C/C(=C\C=C\c1ccco1)C(=O)c1ccc(Br)cc1	.	2µM*	.	.	.	.
O=C(NNc1ccnc2cc(Cl)ccc12)C1CCCCC1	-4%	?	-12%	-9%	-7%	-3%
Cc1ccc(C(=O)CC(C(=O)O)n2cnc([N+](=O)[O-])n2)cc1 (centres undefined)	-4%	?	32µM*	-7%	1%	-3%
O=C(Cc1ccccc1)N1CCc2ccccc21	10%	-3%[57.4 µM]	4%	7%	3%	8.9µM*
COc1ccc(NC(=O)CSc2nc3c(cc2C#N)CN(C)CC3)cc1	1%	?	?	-10%	-3%	-24%
CN1CCCN(C(=O)c2cn(C)cn2)c2ccccc21	.	78%	.	.	.	.
CN1CCN(C(=O)c2cc3c(c(-c4cccc(Br)c4)n2)[C@@H](CCO)N(S(=O)C(C)(C)C)C3)CC1 (some centres undefined)	.	?	.	.	-4%	.
Cc1ccc(-c2cc(C(=O)Nc3ccccc3C)c3ccccc3n2)o1	2%	5µM*	?	28%[57.1 µM]	-4%	-9%
CC(=O)Nc1ccc(-n2cc(-c3ccccc3)[nH]c2=S)cc1	6%	28µM*	-1%	-1%	-2%	-6%
CC(=O)Nc1nc2n(n1)C(c1ccc(F)cc1)C=C(c1ccccc1)N2 (centres undefined)	0%	20%	?	17%	-2%	686%
Cc1ccc(C(=O)NC(=S)/C=C2\N(C)c3ccccc3C2(C)C)cc1	-4%	10µM*	-18%	-8%	1%	-8%
O=C(c1cccc(Cl)c1)N1CCCC(c2nn(-c3ccccc3)c(=O)[nH]2)C1 (centres undefined)	.	4%	.	.	.	.
COC(=O)C1=C(C(=O)OC)[C@]2([C@@H]3CC=CCN[C@@H](Cc4ccccc4)C(=O)N3Cc3ccccc3)C=C[C@H]1O2	-15%[38.3 µM]	-4%	17%	-2%	-4%	.
Cc1cc(C)nc(SCC(=O)c2ccc(C)c(C)c2)n1	0%	15%	6%[57.1 µM]	-9%[57.1 µM]	1%	?
COc1ccc(OC)c(CCNC(=O)c2nn(C)c3c2CSc2ccccc2-3)c1	-12%	19%	15%	0%	-4%	5%
COc1ccc(OCc2nc(C3CN(C(=O)c4n[nH]c5ccccc45)C3)no2)cc1	.	12%	.	.	.	.
Cc1ccc(N2C(=O)/C(=C/c3ccco3)SC2=S)cc1	4%	18µM*	0%[57.1 µM]	8%[57.1 µM]	3%	2%
CCOc1[nH]c(/N=C/c2ccco2)c(C#N)c1C#N	2%	18µM*	?	-11%	8%	-1%
Cc1cc(C(=O)OCCOc2ccccc2)c2ccccc2n1	.	1%	.	.	.	.
S=c1[nH]nc(-c2ccccc2)n1C1C=CCCC1 (centres undefined)	-2%	45µM*	-17%	7%	-1%	-4%
CCOc1ccc(CN2CCC3(Cc4ccccc4CNC3=O)C2)cc1 (centres undefined)	.	-1%[6.33 µM]	.	.	.	.
SMILES	IDH1 R132H inh	12-LOX inh	rTrxR1 inhibitor	TrxR1 substrate	GRP78 ERSR act	Apoferritin bind
CCC[C@H](NC(=O)C(C#N)=Cc1cccc(Br)n1)c1ccccc1	.	7.7µM*	.	.	.	.
COC(=O)C(NC(=O)CC(C)C)(Nc1nc2c(s1)CCCC2)C(F)(F)F (centres undefined)	-1%	-3%	-10%	-10%	-2%	45%
COc1ccccc1-c1cc(NCc2cnc(C)cn2)ncn1	.	5.6µM*	.	.	-3%	.
O=c1[nH]c(N2CCN(c3ccccc3F)CC2)nc2c1CCC2	.	5%	.	.	.	.
O=C(CN1CCCCCCC1)N/N=C/c1ccc([N+](=O)[O-])o1	-15%	?	?	-20%	0%	?
Cc1sc(/C=C2\C(=O)ON=C2c2ccccc2)cc1Br	.	.	.	.	.	4%
